According to PubChem BioAssay (NCI):
This is part of a sample that, as a whole, favours compounds with a hit. Of some 79,000 tested, about 15% had one in any assay. The source made the active and inactive calls. Rule as the data show it: active = growth inhibition above about 70%; inactive = the rest.

How the values were obtained:
[1] = NCI Yeast Anticancer Drug Screen. Data for the rad52 strain (AID 147);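 also: 0% = growth of vehicle-treated control cultures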; conditions: S. cerevisiae rad52 mutant growth inhibition, stronger effect = higher value
Method in brief: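 Inhibition of yeast growth, referenced to vehicle controls, was the measured output for a strain with defective DNA damage repair.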

[2] = NCI Yeast Anticancer Drug Screen. Data for the wt1 strain (AID 149);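 also: 0% = growth of vehicle-treated wt1 cultures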; conditions: S. cerevisiae wt1 strain (SPY 50644) growth inhibition, stronger effect = higher value
Method in brief: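 Measured: growth of wt1 yeast under compound versus vehicle treatment, reported as inhibition.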

[3] = NCI Yeast Anticancer Drug Screen. Data for the rad50EPP+ strain (AID 151);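 also: 0% = growth of vehicle-treated control cultures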; conditions: S. cerevisiae rad50 mutant strain, stronger effect = higher value
Method in brief: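 Genetically defined yeast (rad50EPP+, DNA damage repair alteration) is grown with compound, and inhibition of growth is expressed relative to vehicle-treated controls.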

[4] = NCI Yeast Anticancer Drug Screen. Data for the mgt1 strain (AID 153); conditions: S. cerevisiae mgt1 mutant growth inhibition, stronger effect = higher value
Method in brief: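 In the mgt1 strain, test compounds were added and growth inhibition was determined relative to vehicle-treated controls.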

[5] = NCI Yeast Anticancer Drug Screen. Data for the rad50 strain (AID 155);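 also: 0% = growth of vehicle-only cultures of the same strain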; conditions: S. cerevisiae rad50 strain growth inhibition, stronger effect = higher value
Method in brief: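 Growth of the mutant yeast was measured after compound exposure and referenced to vehicle-treated cultures.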

[6] = NCI Yeast Anticancer Drug Screen. Data for the mec2-1 strain (AID 157); conditions: S. cerevisiae mec2-1 strain, stronger effect = higher value
Method in brief: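 Each compound was tested on mec2-1 yeast, a strain altered in DNA damage repair or cell cycle control. Growth inhibition is reported relative to vehicle.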

[7] = NCI Yeast Anticancer Drug Screen. Data for the rad14 strain (AID 159);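 also: 0% = growth of vehicle-treated control cultures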; conditions: S. cerevisiae rad14 strain growth inhibition, stronger effect = higher value
Method in brief: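 Here, inhibition of yeast growth was measured after compound exposure, using a strain with a genetic defect in DNA damage repair and vehicle-treated cultures as the reference.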

[8] = NCI Yeast Anticancer Drug Screen. Data for the sgs1 mgt1 strain (AID 161);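 also: 0% = growth of cultures given vehicle only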; conditions: S. cerevisiae sgs1 mgt1 strain, stronger effect = higher value
Method in brief: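 Test agents were incubated with a DNA-repair-mutant yeast strain. Growth was then read and compared against vehicle-treated controls.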

[9] = NCI Yeast Anticancer Drug Screen. Data for the CLN2oe strain (AID 163);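 also: 0% = growth of vehicle-only control cultures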; conditions: S. cerevisiae CLN2oe strain, stronger effect = higher value
Method in brief: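 First, the altered yeast strain was treated with each compound; second, its growth was measured; finally, inhibition was derived by comparison with vehicle controls.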

[10] = NCI Yeast Anticancer Drug Screen. Data for the cln2 rad14 strain (AID 165);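 also: 0% = growth equal to vehicle treated cultures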; conditions: S. cerevisiae cln2 rad14 strain, stronger effect = higher value
Method in brief: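 Test compounds were added to cln2 rad14 yeast cultures; inhibition of growth was then determined by comparison with vehicle treatment.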

[11] = NCI Yeast Anticancer Drug Screen. Data for the wt2 strain (AID 169);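 also: 0% = growth of vehicle-treated yeast cultures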; conditions: S. cerevisiae wt2 strain growth inhibition, stronger effect = higher value
Method in brief: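 The panel's yeast strains carry defined changes in DNA repair or cell cycle genes. Each strain is grown with compound, and growth loss is scored relative to vehicle.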

[12] = NCI Yeast Anticancer Drug Screen. Data for the mlh1 strain (AID 171);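 also: 0% = growth of vehicle-treated control cultures of the same strain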; conditions: S. cerevisiae mlh1 strain growth inhibition, stronger effect = higher value
Method in brief: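 Inhibition values reflect reduced yeast growth in the presence of compound, referenced to vehicle controls, using a strain chosen for its alteration in DNA repair or cell cycle control.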

[13] = NCI Yeast Anticancer Drug Screen. Data for the sgs1 strain (AID 173);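 also: 0% = growth of vehicle-only control cultures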; conditions: S. cerevisiae sgs1 mutant, stronger effect = higher value
Method in brief: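 Vehicle-treated cultures served as reference for growth inhibition of a yeast strain altered in DNA damage repair or cell cycle control after compound exposure.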

[14] = NCI Yeast Anticancer Drug Screen. Data for the mlh1 rad18 strain (AID 175); conditions: S. cerevisiae mlh1 rad18 strain growth inhibition, stronger effect = higher value
Method in brief: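 Inhibition values reflect reduced growth of mutant yeast versus vehicle-treated controls following compound exposure; the mutations affect DNA damage repair.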

[15] = NCI Yeast Anticancer Drug Screen. Data for the bub3 strain (AID 167); conditions: S. cerevisiae bub3 mutant strain, stronger effect = higher value
Method in brief: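 Whole-cell yeast assay. The mutant strain was incubated with compounds, and growth inhibition was determined by comparison with vehicle-treated cells.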

[16] = NCI Yeast Anticancer Drug Screen. Data for the rad18 strain (AID 177); conditions: S. cerevisiae rad18 mutant growth inhibition, stronger effect = higher value
Method in brief: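 Steps: expose repair-mutant yeast to compound; measure growth; express as inhibition relative to vehicle control.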

[17] = at 5.0 µM (retest, dose inferred, filed as 0.5)
[18] = at 50.0 µM (retest, dose inferred, filed as 5.0)

Measured: growth inhibition

COc1ccc(/C=C/c2sc3ccccc3[n+]2CCCCI)cc1OC
inactive: [1]; at 1.2 µM -8% | [1]; at 3.7 µM 1% | [1]; at 11.0 µM -2% | [1]; at 33.0 µM 55% | [2]; at 1.2 µM -84% | [2]; at 3.7 µM -3% | [2]; at 11.0 µM -6% | [2]; at 33.0 µM 33% | [3]; at 1.2 µM -5% | [3]; at 3.7 µM -2% | [3]; at 11.0 µM -4% | [3]; at 33.0 µM 0% | [3]; at 100.0 µM -3% | [4]; at 1.2 µM 0% | [4]; at 3.7 µM -1% | [4]; at 11.0 µM -4% | [5]; at 1.2 µM -2% | [5]; at 3.7 µM -3% | [5]; [17] -11% | [5]; at 11.0 µM -7% | [5]; at 33.0 µM 48% | [5]; [18] 20% | [6]; at 1.2 µM -6% | [6]; at 3.7 µM -6% | [6]; [17] -16% | [6]; at 11.0 µM -11% | [6]; at 33.0 µM 64% | [6]; [18] 56% | [7]; at 1.2 µM -2% | [7]; at 3.7 µM -3% | [7]; at 11.0 µM -7% | [8]; [17] -9% | [8]; [18] 29% | [9]; at 1.2 µM -7% | [9]; at 3.7 µM -7% | [9]; at 11.0 µM -8% | [9]; at 33.0 µM -10% | [9]; at 100.0 µM 68% | [10]; [17] 36% | [10]; [18] 54% | [10]; at 50.0 µM 29.6% | [11]; at 1.2 µM -3% | [11]; at 3.7 µM -3% | [11]; at 11.0 µM -6% | [11]; at 33.0 µM 26% | [12]; at 1.2 µM -2% | [12]; at 3.7 µM -4% | [12]; at 11.0 µM -6% | [12]; at 33.0 µM 66% | [13]; at 1.2 µM 1% | [13]; at 3.7 µM 4% | [13]; at 11.0 µM -2% | [14]; [17] -9% | [14]; [18] 46%
active: [1]; at 100.0 µM 94% | [2]; at 100.0 µM 89% | [4]; at 33.0 µM 76% | [4]; at 100.0 µM 98% | [5]; at 50.0 µM 74.9% | [5]; at 100.0 µM 93% | [6]; at 50.0 µM 81.4% | [6]; at 100.0 µM 95% | [7]; at 33.0 µM 84% | [7]; at 100.0 µM 98% | [8]; at 50.0 µM 95.2% | [11]; at 100.0 µM 97% | [12]; at 100.0 µM 97% | [13]; at 33.0 µM 84% | [13]; at 100.0 µM 97% | [14]; at 50.0 µM 95.6%

CCOc1ccccc1N=Cc1c2ccccc2cc2ccccc12
inactive: [1]; at 1.2 µM 10% | [1]; at 3.7 µM 28% | [2]; at 1.2 µM -2% | [2]; at 3.7 µM 26% | [3]; at 1.2 µM -4% | [3]; at 3.7 µM 24% | [3]; at 11.0 µM 63% | [4]; at 1.2 µM 2% | [5]; at 1.2 µM 1% | [5]; at 3.7 µM 39% | [5]; [17] 11% | [6]; at 1.2 µM -18% | [6]; at 3.7 µM 33% | [6]; [17] 7% | [7]; at 1.2 µM -23% | [8]; [17] -8% | [9]; at 1.2 µM 18% | [9]; at 3.7 µM 36% | [10]; [17] 44% | [10]; at 50.0 µM 58.6% | [15]; at 1.2 µM 4% | [15]; at 3.7 µM 34% | [15]; [17] 37% | [12]; at 1.2 µM 18% | [12]; at 3.7 µM 56% | [13]; at 1.2 µM -18% | [13]; at 3.7 µM 24% | [14]; [17] 38% | [16]; at 1.2 µM -3% | [16]; at 3.7 µM 21%
active: [1]; at 11.0 µM 98% | [1]; at 33.0 µM 99% | [1]; at 100.0 µM 99% | [2]; at 11.0 µM 95% | [2]; at 33.0 µM 97% | [2]; at 100.0 µM 95% | [3]; at 33.0 µM 90% | [3]; at 100.0 µM 89% | [4]; at 3.7 µM 75% | [4]; at 11.0 µM 97% | [4]; at 33.0 µM 98% | [4]; at 100.0 µM 98% | [5]; at 11.0 µM 97% | [5]; at 33.0 µM 98% | [5]; [18] 98% | [5]; at 50.0 µM 88.8% | [5]; at 100.0 µM 97% | [6]; at 11.0 µM 98% | [6]; at 33.0 µM 98% | [6]; [18] 99% | [6]; at 50.0 µM 90.8% | [6]; at 100.0 µM 98% | [7]; at 3.7 µM 74% | [7]; at 11.0 µM 98% | [7]; at 33.0 µM 98% | [7]; at 100.0 µM 98% | [8]; [18] 98% | [8]; at 50.0 µM 90.9% | [9]; at 11.0 µM 97% | [9]; at 33.0 µM 98% | [9]; at 100.0 µM 97% | [10]; [18] 98% | [15]; at 11.0 µM 96% | [15]; at 33.0 µM 98% | [15]; [18] 99% | [15]; at 50.0 µM 89.9% | [15]; at 100.0 µM 97% | [12]; at 11.0 µM 97% | [12]; at 33.0 µM 98% | [12]; at 100.0 µM 97% | [13]; at 11.0 µM 96% | [13]; at 33.0 µM 97% | [13]; at 100.0 µM 96% | [14]; [18] 98% | [14]; at 50.0 µM 86.5% | [16]; at 11.0 µM 97% | [16]; at 33.0 µM 98% | [16]; at 100.0 µM 97%
